Source: PubChem
GALR2 blocker: GALR2 antagonists in receptor-expressing cells, primary screen. antagonist mode. inhibition, % at 4 µM. AID 828, 2007. Galanin receptor type 2 (Homo sapiens), O43603. 0.39% of 140,000 active; in the data active = inhibition above about 27%;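 also: cells stimulated with galanin 1-16 at roughly its EC80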
Target sequence (O43603 whole entry, looked up): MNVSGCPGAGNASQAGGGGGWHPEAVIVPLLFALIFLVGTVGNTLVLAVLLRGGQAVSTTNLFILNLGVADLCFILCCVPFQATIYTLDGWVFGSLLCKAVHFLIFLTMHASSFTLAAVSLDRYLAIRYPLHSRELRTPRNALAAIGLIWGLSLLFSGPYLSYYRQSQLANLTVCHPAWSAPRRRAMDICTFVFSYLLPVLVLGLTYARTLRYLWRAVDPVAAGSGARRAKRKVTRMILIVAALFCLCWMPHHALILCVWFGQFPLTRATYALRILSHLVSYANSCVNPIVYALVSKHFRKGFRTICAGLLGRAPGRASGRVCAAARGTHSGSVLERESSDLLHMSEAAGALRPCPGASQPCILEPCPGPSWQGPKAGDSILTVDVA
GALR2 agonist: GALR2 receptor agonists, primary screen, cell-based | GALR2-expressing cells, agonist activation read-out | activation, % (concentration not given with the values) | 0.48% of 140,000 active; in the data active = activation above about 5%, passing the limit was not always enough
S1P2 blocker: human S1P2 receptor antagonists, primary screen, cell-based. 0.21% of 97,000 active. cell-based S1P2 antagonist assay, inhibition at 5 uM. inhibition, % at 5 µM. Sphingosine 1-phosphate receptor 2 (Homo sapiens), O95136. AID 736, 2007; in the data active = inhibition above about 45%;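 also: CRE beta-lactamase reporter cells expressing human S1P2 stimulated with S1P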
Phagocyt inh: inhibitors of macrophage phagocytosis, primary screen, imaging, J774A.1 cells, IgG beads | J774A.1 macrophage IgG-bead phagocytosis | 0.07% of 110,000 active | inhibition, % at 5 µM;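 active = inhibition above the mean of the plate negative controls plus 5 SD, cut at about 13% in these data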;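 also: phagocytic index as fraction of beads internalized from green versus red external bead signal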
S1P2 agonist: S1P2 receptor agonists, primary screen, cell-based; S1P2-expressing cell line, agonist reporter read-out; activation, % at 4.5 µM; 0.46% of 97,000 active; in the data active = activation above about 16%
Hits are given with their value; i = inactive; nt = no result shown; + = active, no number; [ ] = dose if it differs, or a comment. An excerpt weighted towards active compounds, which were near 1.3% of everything screened.

SMILES	GALR2 blocker	GALR2 agonist	S1P2 blocker	Phagocyt inh	S1P2 agonist
Cc1c(-c2ccccc2)oc2c(C(=O)OCC(=O)Nc3ccc(C(N)=O)cc3)cccc2c1=O	i	i	nt	i	nt
O=C1c2ccccc2C(=O)N1n1cccc1	i	i	nt	i	nt
Cc1nc(SCC(=O)Nc2ccc3c(c2)OCCO3)c2oc3ccccc3c2n1	i	i	i	nt	19.5
Cc1ccc(-c2cc(-c3ccc(C)o3)nc(N)c2C#N)cc1	i	i	i	i	i
CCOC(=O)Cc1c(C)c2ccc(N(CC)CC)cc2oc1=O	i	19	i	i	20
CCOc1ccc(CCNC(=O)COC(=O)/C=C/c2ccc(OCC#N)c(OC)c2)cc1OCC	i	i	nt	i	nt
O=C(CSc1nnc2ccccn12)Nc1nsc(-c2ccccc2)n1	i	i	nt	i	nt
CCN(C(=S)NC(=O)CCc1ccccc1)c1ccccc1	i	i	nt	i	nt
CN(C)c1ccc(N2CN=C3SCC(=O)N3C2)cc1	i	i	i	nt	i
COc1ccc2c(c1)c1nnc(SCC(=O)N3C(C)CCCC3C)nc1n2C (stereo not given)	i	i	i	nt	19.4
O=C(Nc1ccc(-c2nc3ncccc3o2)cc1)c1ccc(Br)o1	i	i	54	nt	i
Cc1cc(C)cc(Oc2nc(C(F)(F)F)nc3ccccc23)c1	i	i	i	i	18
CC(C)(C)OC(=O)N[C@@H](Cc1ccccc1)c1nnc(S(=O)(=O)Cc2ccccc2)o1	35	i	i	i	i
Cn1c(-c2sc(=S)n(-c3ccccc3)c2N)nc2ccccc21	i	i	i	nt	32.2
C=CCSc1nc2ccccc2n1C(=O)/C=C/c1cc(OC)c(OC)c(OC)c1	i	i	54	nt	i
Cc1ccc2nc(/C(C#N)=C\c3ccc([N+](=O)[O-])o3)[nH]c2c1	i	i	i	33[fluoresces]	i
CCOC(=O)c1cc(-c2ccc3c(c2)OCCO3)nc2c1c(C)nn2CCC#N	i	7.1	i	i	i
N#C/C(=C/c1ccc(N2CCCCC2)o1)c1cccc(F)c1	i	i	i	i	i
CC1CCN(c2ccc(NC(=S)NC(=O)c3ccc(-c4cccc([N+](=O)[O-])c4)o3)cc2)CC1	i	i	i	i	i
COC(=O)c1c(NC(=O)CN2C(=O)NC3(CCc4ccccc4C3)C2=O)sc2c1CCCCC2 (stereo not given)	i	i	nt	i	nt
N=c1c(C(=O)NCC2CCCO2)cc2c(=O)n3ccccc3nc2n1Cc1cccnc1 (stereo not given)	i	5.8	nt	i	nt
Cc1ccc(/C=C2\C(=O)Nc3ccccc32)o1	i	i	nt	i	nt
CCCOc1ccc(C2C(C(=O)OC)=CN(CCOC)C=C2C(=O)OC)cc1	i	6.9	i	i	17
COc1ccccc1NC(=O)CN(Cc1ccccc1)S(C)(=O)=O	i	i	i	nt	i
Cn1c(C(=O)N2CCCC2)cc2c(=O)n(C)c3ccccc3c21	i	i	i	i	21
SMILES	GALR2 blocker	GALR2 agonist	S1P2 blocker	Phagocyt inh	S1P2 agonist
N=c1c2c(-c3ccccc3)c(-c3ccccc3)n(Cc3ccccc3)c2ncn1CCCn1ccnc1	i	i	i	nt	i
Cc1ccc2nc(-c3ccc(SCC(=O)Nc4nnc(C)s4)nc3)[nH]c2c1	i	5.3	nt	i	nt
Cc1ccc(/C=C/C(=O)N2CCN(c3ncccn3)CC2)o1	i	i	nt	i	nt
CC1(C)CC(=O)C(C=Nc2ccc3[nH]ncc3c2)=C(O)C1	i	i	i	i	i
COc1cc(-c2nnc3n2N=C(c2ccccc2)CS3)cc(OC)c1OC	i	i	i	i	34
CC(C)CCNC(=O)NC(=O)COC(=O)C1CCN(S(=O)(=O)c2ccccc2F)CC1	i	i	nt	i	nt
O=C1/C(=C/c2cccnc2)CCC/C1=C\c1cccnc1	i	i	nt	i	nt
Cc1ccc(C2CC(c3ccccc3)=NN2c2ccccc2)o1 (stereo not given)	i	7.1	nt	i	nt
CCC(=O)Nc1c(C#N)c2nc3ccccc3nc2n1C1CCCCC1	i	i	i	i	i
Cc1ccc(-c2cc(-c3ccc(Cl)cc3)c(C#N)c(N)n2)o1	i	13	i	i	19
CCCN1CCC(NC(=O)Nc2ccc(OC)c(OC)c2)CC1	i	i	i	i	35
N=c1c2c(-c3ccccc3)c(-c3ccccc3)n(Cc3ccco3)c2ncn1Cc1ccco1	i	5.2	nt	i	nt
N#C/C(=C\c1ccc([N+](=O)[O-])o1)c1nc2ccccc2[nH]1	i	i	nt	i	nt
CC(=O)c1ccc(N2CCN(C(=O)c3ccco3)CC2)c(F)c1	i	i	i	+	i
O=C(Nc1ccc(-c2nc3ccccc3o2)c(O)c1)c1cc(-n2cnnc2)ccc1Cl	i	i	i	i	i
CCCCOc1ccccc1NC(=O)CC1SC(=NCC)N(CC)C1=O (stereo not given)	i	i	i	i	i
COc1cc2c(cc1OC)C1=C(C#N)CN(C3CCCCC3)CN1CC2	i	i	i	i	20.0
COc1cc(S(=O)(=O)N2CCN=C2c2ccccc2)ccc1F	i	i	i	i	27
Cc1onc(-c2ccccc2)c1-c1n[nH]c(=S)n1-c1ccccc1	i	i	i	nt	i
CCN1C(=O)[C@H]2[C@H]3[C@H](O)[C@H](O)C/C(=N\OC[C@@H](C)[C@H](OCc4ccccc4)C(C)C)[C@@H]3CC[C@H]2C1=O	i	i	nt	nt	nt
CCC(=O)N1CCN(c2ccc(NC(=O)c3cc4ccccc4o3)cc2Cl)CC1	i	i	51	i	i
O=S(=O)(NCCO)c1cccc2cccnc12	i	i	i	49.5[artifact]	i
Cc1ccc(-c2nnc3c4ccccc4c(C)nn23)cc1S(=O)(=O)N1CCN(C)CC1	i	i	i	nt	i
O=S(=O)(/N=C(\c1ccccc1F)N1CCCCC1)c1ccccc1	i	i	nt	i	nt
COc1ccc(NC(=O)COC(=O)c2cc(OC)c(OC)cc2NC(=O)c2ccco2)cc1OC	i	i	i	i	18
SMILES	GALR2 blocker	GALR2 agonist	S1P2 blocker	Phagocyt inh	S1P2 agonist
CCOC(=O)CCc1c(C)c2ccc(O)cc2oc1=O	i	i	i	i	i
NC(=O)[C@@H]1CCCNc2c(F)cc([N+](=O)[O-])cc2C(=O)N[C@@H](CCC(=O)O)C(=O)N[C@@H](CO)C(=O)N1	i	i	nt	nt	nt
CCN(CC(=O)NC1CCS(=O)(=O)C1)S(=O)(=O)c1ccc(C)cc1C (stereo not given)	i	i	nt	nt	nt
O=C(N/N=C/c1ccc(O)cc1)c1[nH]c2ccc(Br)cc2c1-c1ccccc1	i	i	nt	i	nt
CCOC(=O)c1c(C)[nH]c(C(=O)OC/C(O)=C(\C#N)c2nc3ccccc3[nH]2)c1C	i	i	i	i	16.2
O=C(CCC(=O)N1CCc2ccccc21)Nc1ccccc1	i	i	i	i	58
Cc1ccc(C2=NC3(CCCCC3)N=C2SCC(=O)Nc2ccc3c(c2)OCCO3)cc1	i	i	nt	nt	nt
Cc1ccc(C)c(N/N=C2\CCCNC2=O)c1	i	i	nt	nt	nt
CC(=O)Oc1ccc(N2C(=O)C3C4C=CC(CO)(O4)C3C2=O)cc1 (stereo not given)	i	i	i	i	i
